Results taken from the supplement of paper PMC7411054.
Structures can show the parent of a compound that is named as a salt.

Assays:
Test in all cases: phenotypically active (imaging signature differs from DMSO and reproducible) at any of 0.3-9 uM (binary (1 = active, 0 = inactive)); higher = active
Settings in all cases: treatment time: 24 h
A549-ACTB-RAB5A = system: A549-ACTB-RAB5A
How it was run: (§1)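 Four wells per concentration (0.3, 1, 3 or 9 µM) were treated for 24 h in each of fifteen gene-edited reporter lines from A549, HepG2 and WPMY1 cells, then imaged live. After normalising live-cell features to solvent control wells, deviation was defined as ≥3 of 4 wells lying past the 95th percentile of control Euclidean distances. Reproducibility was defined as a median replicate Pearson correlation above the 95th percentile of non-replicates. Both had to hold for phenotypic activity.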

A549-CANX-COX4 = system: A549-CANX-COX4
How it was run: as §1

A549-GM130-SQSTM1 = system: A549-GM130-SQSTM1
How it was run: as §1

A549-TP53BP1-CLTA = system: A549-TP53BP1-CLTA
How it was run: as §1

A549-TUBA1B-RELA = system: A549-TUBA1B-RELA
How it was run: as §1

HepG2-ACTB-RAB5A = system: HepG2-ACTB-RAB5A
How it was run: as §1

HepG2-CANX-COX4 = system: HepG2-CANX-COX4
How it was run: as §1

HepG2-GM130-SQSTM1 = system: HepG2-GM130-SQSTM1
How it was run: as §1

HepG2-TP53BP1-CLTA = system: HepG2-TP53BP1-CLTA
How it was run: as §1

HepG2-TUBA1B-RELA = system: HepG2-TUBA1B-RELA
How it was run: as §1

WPMY1-ACTB-RAB5A = system: WPMY1-ACTB-RAB5A
How it was run: as §1

WPMY1-CANX-COX4 = system: WPMY1-CANX-COX4
How it was run: as §1

WPMY1-GM130-SQSTM1 = system: WPMY1-GM130-SQSTM1
How it was run: as §1

WPMY1-TP53BP1-CLTA = system: WPMY1-TP53BP1-CLTA
How it was run: as §1

WPMY1-TUBA1B-RELA = system: WPMY1-TUBA1B-RELA
How it was run: as §1

Measured: phenotypically active

O=c1[nH]cnc2ccccc12
inactive: A549-ACTB-RAB5A 0 | A549-CANX-COX4 0 | A549-GM130-SQSTM1 0 | A549-TP53BP1-CLTA 0 | A549-TUBA1B-RELA 0 | HepG2-ACTB-RAB5A 0 | HepG2-CANX-COX4 0 | HepG2-GM130-SQSTM1 0 | HepG2-TP53BP1-CLTA 0 | HepG2-TUBA1B-RELA 0 | WPMY1-ACTB-RAB5A 0 | WPMY1-CANX-COX4 0 | WPMY1-GM130-SQSTM1 0 | WPMY1-TP53BP1-CLTA 0 | WPMY1-TUBA1B-RELA 0

CC[C@H](C)C(=O)O[C@H]1C[C@H](O)C=C2C=C[C@H](C)[C@H](CC[C@@H](O)C[C@@H](O)CC(=O)O)[C@H]21 [pravastatin]
inactive: A549-ACTB-RAB5A 0 | A549-CANX-COX4 0 | A549-GM130-SQSTM1 0 | A549-TP53BP1-CLTA 0 | A549-TUBA1B-RELA 0 | HepG2-ACTB-RAB5A 0 | HepG2-CANX-COX4 0 | HepG2-GM130-SQSTM1 0 | HepG2-TP53BP1-CLTA 0 | HepG2-TUBA1B-RELA 0 | WPMY1-ACTB-RAB5A 0 | WPMY1-CANX-COX4 0 | WPMY1-GM130-SQSTM1 0 | WPMY1-TP53BP1-CLTA 0 | WPMY1-TUBA1B-RELA 0

COc1ccc2c(c1OC)C(=O)O[C@@H]2[C@H]1c2c(cc3c(c2OC)OCO3)CCN1C [Noscapine hydrochloride]
inactive: A549-ACTB-RAB5A 0 | A549-CANX-COX4 0 | A549-GM130-SQSTM1 0 | A549-TP53BP1-CLTA 0 | A549-TUBA1B-RELA 0 | HepG2-ACTB-RAB5A 0 | HepG2-CANX-COX4 0 | HepG2-GM130-SQSTM1 0 | HepG2-TP53BP1-CLTA 0 | HepG2-TUBA1B-RELA 0 | WPMY1-ACTB-RAB5A 0 | WPMY1-CANX-COX4 0 | WPMY1-GM130-SQSTM1 0 | WPMY1-TP53BP1-CLTA 0 | WPMY1-TUBA1B-RELA 0

COC1=C(O)C(=O)c2ccccc2C1=O [2-hydroxy-3-methoxy-naphtoquinone]
inactive: A549-ACTB-RAB5A 0 | A549-CANX-COX4 0 | A549-GM130-SQSTM1 0 | A549-TP53BP1-CLTA 0 | A549-TUBA1B-RELA 0 | HepG2-ACTB-RAB5A 0 | HepG2-CANX-COX4 0 | HepG2-GM130-SQSTM1 0 | HepG2-TP53BP1-CLTA 0 | HepG2-TUBA1B-RELA 0 | WPMY1-ACTB-RAB5A 0 | WPMY1-CANX-COX4 0 | WPMY1-GM130-SQSTM1 0 | WPMY1-TP53BP1-CLTA 0 | WPMY1-TUBA1B-RELA 0

O=P(O)(O)C(O)(Cn1ccnc1)P(=O)(O)O [zoledronic-acid]
inactive: A549-ACTB-RAB5A 0 | A549-CANX-COX4 0 | A549-GM130-SQSTM1 0 | A549-TP53BP1-CLTA 0 | A549-TUBA1B-RELA 0 | HepG2-ACTB-RAB5A 0 | HepG2-CANX-COX4 0 | HepG2-GM130-SQSTM1 0 | HepG2-TP53BP1-CLTA 0 | HepG2-TUBA1B-RELA 0 | WPMY1-ACTB-RAB5A 0 | WPMY1-CANX-COX4 0 | WPMY1-GM130-SQSTM1 0 | WPMY1-TP53BP1-CLTA 0 | WPMY1-TUBA1B-RELA 0

Cc1cc(O)cc2c1C(=O)Oc1cc3c(c(O)c1O2)C(=O)OC3 [Variolaric acid]
inactive: A549-ACTB-RAB5A 0 | A549-CANX-COX4 0 | A549-GM130-SQSTM1 0 | A549-TP53BP1-CLTA 0 | A549-TUBA1B-RELA 0 | HepG2-ACTB-RAB5A 0 | HepG2-CANX-COX4 0 | HepG2-GM130-SQSTM1 0 | HepG2-TP53BP1-CLTA 0 | HepG2-TUBA1B-RELA 0 | WPMY1-ACTB-RAB5A 0 | WPMY1-CANX-COX4 0 | WPMY1-GM130-SQSTM1 0 | WPMY1-TP53BP1-CLTA 0 | WPMY1-TUBA1B-RELA 0

CN1C(CSCC(F)(F)F)Nc2cc(Cl)c(S(N)(=O)=O)cc2S1(=O)=O (stereo not given) [polythiazide]
inactive: A549-ACTB-RAB5A 0 | A549-CANX-COX4 0 | A549-GM130-SQSTM1 0 | A549-TP53BP1-CLTA 0 | A549-TUBA1B-RELA 0 | HepG2-ACTB-RAB5A 0 | HepG2-CANX-COX4 0 | HepG2-GM130-SQSTM1 0 | HepG2-TP53BP1-CLTA 0 | HepG2-TUBA1B-RELA 0 | WPMY1-ACTB-RAB5A 0 | WPMY1-CANX-COX4 0 | WPMY1-GM130-SQSTM1 0 | WPMY1-TP53BP1-CLTA 0 | WPMY1-TUBA1B-RELA 0

Nc1nnc(-c2cccc(Cl)c2Cl)c(N)n1 [lamotrigine]
inactive: A549-ACTB-RAB5A 0 | A549-CANX-COX4 0 | A549-GM130-SQSTM1 0 | A549-TP53BP1-CLTA 0 | A549-TUBA1B-RELA 0 | HepG2-ACTB-RAB5A 0 | HepG2-CANX-COX4 0 | HepG2-GM130-SQSTM1 0 | HepG2-TP53BP1-CLTA 0 | HepG2-TUBA1B-RELA 0 | WPMY1-ACTB-RAB5A 0 | WPMY1-CANX-COX4 0 | WPMY1-GM130-SQSTM1 0 | WPMY1-TP53BP1-CLTA 0 | WPMY1-TUBA1B-RELA 0

CCOC(=O)CCNc1cc(N2CCc3ccccc3CC2)nc(-c2cccnc2)n1
inactive: A549-ACTB-RAB5A 0 | A549-CANX-COX4 0 | A549-GM130-SQSTM1 0 | A549-TP53BP1-CLTA 0 | A549-TUBA1B-RELA 0 | HepG2-ACTB-RAB5A 0 | HepG2-CANX-COX4 0 | HepG2-GM130-SQSTM1 0 | HepG2-TP53BP1-CLTA 0 | HepG2-TUBA1B-RELA 0 | WPMY1-ACTB-RAB5A 0 | WPMY1-CANX-COX4 0 | WPMY1-GM130-SQSTM1 0 | WPMY1-TP53BP1-CLTA 0 | WPMY1-TUBA1B-RELA 0

CNC[C@H](O)c1ccc(O)c(O)c1 [epinephrine]
inactive: A549-ACTB-RAB5A 0 | A549-CANX-COX4 0 | A549-GM130-SQSTM1 0 | A549-TP53BP1-CLTA 0 | A549-TUBA1B-RELA 0 | HepG2-ACTB-RAB5A 0 | HepG2-CANX-COX4 0 | HepG2-GM130-SQSTM1 0 | HepG2-TP53BP1-CLTA 0 | HepG2-TUBA1B-RELA 0 | WPMY1-ACTB-RAB5A 0 | WPMY1-CANX-COX4 0 | WPMY1-GM130-SQSTM1 0 | WPMY1-TP53BP1-CLTA 0 | WPMY1-TUBA1B-RELA 0

CCOC(=O)Nc1ccc2c(c1)N(C(=O)CCN1CCOCC1)c1ccccc1S2 [moracizine]
inactive: A549-ACTB-RAB5A 0 | A549-CANX-COX4 0 | A549-GM130-SQSTM1 0 | A549-TP53BP1-CLTA 0 | A549-TUBA1B-RELA 0 | HepG2-ACTB-RAB5A 0 | HepG2-CANX-COX4 0 | HepG2-GM130-SQSTM1 0 | HepG2-TP53BP1-CLTA 0 | HepG2-TUBA1B-RELA 0 | WPMY1-ACTB-RAB5A 0 | WPMY1-CANX-COX4 0 | WPMY1-GM130-SQSTM1 0 | WPMY1-TP53BP1-CLTA 0 | WPMY1-TUBA1B-RELA 0
